In ChEMBL document CHEMBL1157539, “Thousands of chemical starting points for antimalarial lead identification” (Nature, 2010) one finds Inhibition data, which are given here for 23 compounds.

Common to all, as to type: functional
For experiment [1], the system named is Plasmodium falciparum. The experiment is described as follows: GSK_TCMDC: Inhibition of Plasmodium falciparum 3D7 in whole red blood cells, using parasite LDH activity as an index of growth. Test compounds present at 2uM.
Experiment [2] concerns Plasmodium falciparum. As to the kind of experiment: GSK_TCMDC: Inhibition of Plasmodium falciparum Dd2 in whole red blood cells, using parasite LDH activity as an index of growth. Test compounds present at 2uM.
For another experiment, the system named is HepG2. The experiment is described as follows: GSK_TCMDC: Percent inhibition of human HepG2 cell line. Test compounds present at 10uM.

On to `CC(C)COc1ccc(Cl)cc1Cc1nc(-c2nc3ccc(CN4CCCCC4)cc3[nH]2)co1.Cl`, for which the Inhibition (in general, how much of the control response was suppressed) in the experiment on Plasmodium falciparum [1] is listed as 100%; in the experiment on Plasmodium falciparum [2], 70%; in the experiment with HepG2, 49%.
On the same counts, the results for `C=CCOc1ccc(C2C(C(=O)OC)=C(C)NC3=C2C(=O)c2ccccc23)cc1OC` (centres undefined) are 82%, 65% and 0%.
The matching figures for `N=C(N)CCN(Cc1ccc(Cl)cc1)c1ccc(Cl)cc1`: 96%, 92% and 22%.
`Cc1nc(NCc2ccccc2)cc(NCC(O)c2ccc(O)cc2)n1` (centres undefined): the Inhibition in the experiment with Plasmodium falciparum [1] is 85%; with Plasmodium falciparum [2] it was 10%; with HepG2, 5%.
The matching figures for `N=C1NC(=O)C(=Cc2cn(-c3ccccc3)nc2-c2cccc(S(=O)(=O)N3CCCC3)c2)S1`: 85%, 68% and 0%.
On the same counts, the results for `CCN(CCCN1CCCCC1)c1cc(C)nc(Nc2ccc(C(F)(F)F)cc2)n1.O=C(O)C(F)(F)F` are 100%, 99% and 26%.
The matching figures for `COC(=O)c1cccc(CNCc2cccc(-c3cccc(-c4nc5ccccc5[nH]4)c3)c2)c1.O=C(O)C(F)(F)F`: 95%, 58% and 3%.
Regarding `O=c1cc(NCCCNCc2cccc(OC(F)(F)F)c2)[nH]c2ccccc12`, the figures for the Inhibition in the experiment with Plasmodium falciparum [1], with Plasmodium falciparum [2] and with HepG2 were 97%, 72% and 0%, respectively.
The matching figures for `CC[C@H](C)CNCc1ccc(OCc2cccc(COc3ccc(CNC[C@@H](C)CC)cc3I)c2)c(I)c1.Cl`: 99%, 60% and 99%.
On the same counts, the results for `CCCN(c1ccc(C(F)(F)F)cc1[N+](=O)[O-])S(=O)(=O)C(c1ccccc1)c1ccc(C(F)(F)F)cc1[N+](=O)[O-]` (centres undefined) are 94%, 49% and 0%.
The matching figures for `COc1cc(CC2c3cc(O)c(Cl)cc3CCN2C)c(OC)cc1C.Cl` (centres undefined): 99%, 88% and 10%.
For the compound `CC(=O)c1ccc(N2C(=O)C3C(Cc4ccc(OC(C)(C)C)cc4)NC4(C(=O)N(Cc5ccc(C(C)(C)C)cc5)c5ccccc54)C3C2=O)cc1` (centres undefined), the Inhibition in the experiment on Plasmodium falciparum [1] worked out at 86%; in the experiment with Plasmodium falciparum [2], 81%; in the experiment on HepG2, 13%.
On the same counts, the results for `CN(C)[C@@H]1C(O)=C(C(N)=O)C(=O)[C@@]2(O)C(O)=C3C(=O)c4c(O)ccc(C#Cc5ccccn5)c4C[C@H]3C[C@@H]12.Cl` are 92%, 75% and 17%.
On the same counts, the results for `COc1ccc(C2CCN(CCCNC(=O)c3ccc(NC(=O)c4ccc(Cl)cc4)cc3)CC2)c(OC)c1` are 99%, 58% and 26%.
On the same counts, the results for `O=C(Nc1ccc(Cn2ncc(N3CCCNCC3)c(Cl)c2=O)cc1)Nc1cccc(SC(F)(F)F)c1.O=C(O)C(F)(F)F` are 92%, 33% and 12%.
Consider `N#Cc1cccc(NC(=O)C2=C(CCc3ccc4c(c3)OCO4)NC(=O)NC2c2cccc(C#N)c2)c1` (centres undefined), for which the Inhibition in the experiment on Plasmodium falciparum [1] is recorded as 96%; with Plasmodium falciparum [2], 47%; with HepG2 it was 3%.
The matching figures for `CC(C)c1cc(Oc2c(I)cc(CCCc3ncc[nH]3)cc2I)ccc1O.Cl`: 88%, 1% and 28%.
Regarding `Cl.c1ccc2c(C3CCN(CCCCOc4ccc5c(c4)CCN(C4CCC4)CC5)CC3)c[nH]c2c1`, the Inhibition with Plasmodium falciparum [1] is given as 100%; with Plasmodium falciparum [2], 100%; in the experiment on HepG2, 80%.
Take `COc1ccc(S(=O)(=O)N(CCCN2CCN(C)CC2)Cc2csc(-c3ccc(CNCc4ccccc4)cc3)n2)cc1.O=C(O)C(F)(F)F`: the Inhibition in the experiment on Plasmodium falciparum [1] was determined as 88%; with Plasmodium falciparum [2], 86%; with HepG2, 10%.
On the same counts, the results for `N=C(N)NN=CC(=O)Nc1cc([N+](=O)[O-])cc([N+](=O)[O-])c1.O=S(=O)(O)O` are 100%, 0% and 0%.
On the same counts, the results for `O=C(NCc1ccc(F)cc1)Nc1cccc(-c2ccc(-c3nc4ccccc4[nH]3)cc2)c1` are 100%, 49% and 45%.
The matching figures for `Cl.Nc1nc(N)c2c(ccc3c2ccn3CCCC2CCCNC2)n1` (centres undefined): 98%, 55% and 67%.
On to `Nc1c(Cl)cc(C(O)CNCCCCCOCCCc2ccc(O)c3ncccc23)cc1Cl.O=C(O)/C=C/C(=O)O` (centres undefined), for which the values for the Inhibition with Plasmodium falciparum [1], in the experiment with Plasmodium falciparum [2] and with HepG2 were 90%, 12% and 65%, respectively.
